Screening data (PubChem BioAssay)
Rows were chosen to be rich in hits. Some 3.1% of all compounds tested hit in one or more screens of this group.
Rtt109 HAT inh = inhibitors of Candida albicans Rtt109/Vps75 histone acetyltransferase | purified Rtt109/Vps75, ThioGlo CoA-SH fluorescence, 4 h | inhibition, % at 34.9 µM | 330,000 tested, 0.16% active | AID 540336;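 active = inhibition of at least 50% in every replicate; inconclusive = best replicate reaches 50% inhibition but some replicates fall short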
Target sequence (Q5AAJ8 whole entry, looked up): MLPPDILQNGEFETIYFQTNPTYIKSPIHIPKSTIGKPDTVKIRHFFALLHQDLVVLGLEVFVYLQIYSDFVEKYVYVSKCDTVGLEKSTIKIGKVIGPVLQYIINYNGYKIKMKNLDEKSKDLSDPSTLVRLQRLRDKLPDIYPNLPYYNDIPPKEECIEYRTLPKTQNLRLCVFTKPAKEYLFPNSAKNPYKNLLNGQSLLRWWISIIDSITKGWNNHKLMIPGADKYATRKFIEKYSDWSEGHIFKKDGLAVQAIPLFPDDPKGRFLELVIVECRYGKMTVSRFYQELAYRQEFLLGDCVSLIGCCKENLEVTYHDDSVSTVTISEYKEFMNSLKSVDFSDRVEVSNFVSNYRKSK
Statin myotox sup = suppressors of simvastatin-induced myotoxicity in C2C12 myotubes | ATP luminescence, 48 h; scaled: DMSO 0, geranylgeraniol control 100 | 330,000 tested, 0.78% active | rescue of ATP level, % at 7.49 µM | AID 602340;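 active = mean ATP rescue above about 67%, or every replicate alone reaching that limit, limit read from the data, passing the limit was not always enough; inconclusive = no clear call, values can overlap the other calls; inactive = mean under the limit and some replicate under it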;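 also: myotubes were challenged with 10 µM simvastatin during compound exposure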
Wnt bcat act = activators of Wnt/beta-catenin signaling; Wnt/beta-catenin reporter cell assay, activator, plate reader; activation, % at 9.35 µM; 300,000 tested, 1.2% active; AID 743398; in the data active = activation above about 30%, passing the limit was not always enough; inconclusive = no clear call, values can overlap the other calls;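 also: 0% = neutral control wells and 100% = positive control wells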
esBAF inh = inhibitors of esBAF chromatin remodeling in mouse ES cells; 350,000 tested, 2% active; Bmi1-luciferase knock-in reporter, 24 h; 100% = twice the neutral-well signal; AID 602393; reporter increase, % at 12.5 µM; in the data active = activation above about 40%; inconclusive = no clear call, values can overlap the other calls;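 also: 0% = median of the plate's neutral control wells and 100% = double that signal; a rise in the Bmi1 reporter signal indicates esBAF inhibition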
MITF act = MITF TRPM1 promoter activation in melanoma cells | activation, % at 12.5 µM | 300,000 tested, 0.75% active | SK-MEL-5 TRPM1-promoter luciferase, 24 h; % of positive control, neutral wells = 0 | AID 588334;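 active = mean activation of at least 80% with every replicate also reaching 80%; inconclusive = mean reaches 80% but some replicate falls short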;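 also: 0% = neutral control wells and 100% = parthenolide positive control wells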
Starred values were filed as active, the others as inactive; u = inconclusive; x = not tested or not shown.

SMILES	Rtt109 HAT inh	Statin myotox sup	Wnt bcat act	esBAF inh	MITF act
CCN1/C(=C/C=C/c2sc3ccccc3[n+]2CC)Sc2ccccc21	65.7*	-163.3	x	-69.9	-97.9
CSc1nsc(SCC(=O)Nc2ccc3c(c2)OCCO3)n1	1.7	-3.7	26.3	42.8*	69.4
COc1ccc2cc(C(=O)N3CCN(c4cccc(C)c4C)CC3)[nH]c2c1	-4.6	16.3	2.5	-6.4	5.2
C[C@H](CO)N1C[C@H](C)[C@H](CN(C)C(=O)Nc2ccc(C(F)(F)F)cc2)OCCCC[C@H](C)Oc2ccc(NC(=O)Nc3ccccc3)cc2C1=O	x	x	x	-7.1	x
Cc1cccc(N(O)C(=O)Nc2cccc(Cl)c2)c1	-1.1	5.6	-0.1	51.1*	x
CC1CCCCC1NC(=S)Nc1ccc(SC(F)F)cc1 (stereo not given)	2.4	-88.4	x	25.6	40.1
CCCCCCC(=O)N1CCN(c2cc3c(cc2F)c(=O)c(C(=O)O)cn3CC)CC1	-2.9	153.2*	x	13.4	-4.1
O=C(Nc1ccccc1F)c1cccc(C(=O)Nc2ccccc2F)c1	-2.9	x	2.3	x	11.3
Cc1cccc(-n2c(O)c(C=Nc3ccccc3O)c3ccccc3c2=O)n1	-18.2	27.4	4.8	-0.8	12.3
O=C([C@H]1[C@H](CO)[C@H]2Cn3c(cccc3=O)[C@H]2N1CC1CC1)N1CCc2ccccc2C1	x	6.8	x	4.4	x
Cn1ccnc1SCC(=O)Nc1ccc(SC(F)F)cc1	-0.6	18.1	28.1	82.1*	108.7*
COc1ccc(-c2cc3nc4n(c(=O)c3s2)CCCCC4)cc1	-2.5	-16.4	36.9*	7.4	x
O=C(NC1CCCCC1)c1cc(-c2ccc(Cl)cc2)on1	10.5	10.1	9.5	49.2*	67.4
OCc1cc(Br)ccc1OCc1nc2ccccc2s1	7.7	-8.4	x	77.3*	75.2
COc1ccc(CNc2nc3ccccc3n2C)c(O)c1	0.4	-0.5	u	45.1	93.3*
COc1ccc(-c2nc3nc(C)cc(C)n3n2)cc1	2.3	-0.8	32.8*	23.7	43.5
COC(=O)C1CCN(C(=O)COC(=O)c2n[nH]c3ccccc23)CC1	x	x	x	9.9	x
COc1cc(OC)cc(-c2cc3ccccc3c(=O)o2)c1	-6.4	-12.7	9.1	47.6*	40.0
CCOCCCNC(=O)CCc1nnc2n(CCC(C)C)c(=O)c3ccccc3n12	-7.5	-1.7	1.0	-5.1	-4.7
O=C(C[C@H]1C=C[C@H](NC(=O)c2ccccc2)[C@@H](CO)O1)NCc1ccc(Oc2ccccc2)cc1	x	-32.7	x	2.6	x
COc1ccc(S(=O)(=O)Nc2ccc3c(c2)C(=O)N([C@H](C)CO)C[C@H](C)[C@@H](CN(C)C(=O)Nc2ccc(F)cc2)OCCCC[C@@H](C)O3)cc1	x	4.2	x	-12.5	x
CCc1nnc(NC(=O)c2sc3nc4c(cc3c2N)CCCCC4)s1	2.2	x	u	x	61.1
CCOC(=O)CNc1ccc(C(=O)OCC)cc1[N+](=O)[O-]	0.0	x	4.1	x	0.3
CCCCC12CN3CCN(CC(C3)/C1=N\NC(=O)c1ccccc1N)C2	3.0	x	35.2*	x	4.1
O=C(C[C@@H]1C=C[C@H](NC(=O)C2CC2)[C@H](CO)O1)Nc1nccs1	x	3.9	x	1.6	x
SMILES	Rtt109 HAT inh	Statin myotox sup	Wnt bcat act	esBAF inh	MITF act
Cc1ccc(OCCN2C(=O)c3ccccc3C2=O)cc1	7.2	-11.6	x	9.3	13.1
CCn1c(=O)c(C(=O)Nc2ccccc2C)c(O)c2ccccc21	1.6	2.5	x	44.4*	-3.6
Nc1ccc(C#Cc2ccc3oc4ccccc4c(=O)c3c2)cc1	12.6	13.2	19.8	42.1*	57.7
C[C@@H]1CN([C@@H](C)CO)C(=O)c2cc(NC(=O)CCCCCC(=O)Nc3ccccc3N)ccc2O[C@@H](C)CCCCO[C@@H]1CN(C)C(=O)Nc1ccc(C(F)(F)F)cc1	x	x	x	-5.0	x
O=C1C(C=NCCCN2CCOCC2)=C(O)c2ccccc21	6.1	123.7*	x	10.2	2.0
CCOc1ccc(C(F)(F)F)cc1NC(=O)COc1ccc(C(F)(F)F)cc1[N+](=O)[O-]	9.5	-7.5	x	-14.4	x
Cc1c(C(=O)O)sc2nc3n(c(=O)c12)CCCCC3	-0.9	x	-3.3	x	-7.0
Cc1ccc(NC(=O)CN(C)C(=O)CCOc2cccc(C)c2)cc1	-0.6	x	31.2*	x	6.0
